Laboratory results: PMC5540273 (PLoS ONE, 2017)
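Further: kd values determined as follow-up on hits from a single-replicate KINOMEscan panel screen.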

These compounds were tested on JAK2(JH1domain-catalytic).
`COc1cc(Nc2nccc(N3CCC(NC(=O)C(C)c4ccc(Cl)cc4)C3)n2)cc(OC)c1OC` (stereo not shown) [GSK1379757] showed a Kd of 140 nM.
For `COc1cc(Nc2nccc(N3CCC(NC(=O)C4COc5ccccc5O4)C3)n2)cc(OC)c1OC` (stereo not shown) [GSK1379761], the Kd was 47 nM.
Work on `O=C(NCCNc1ccnc(Nc2ccc(F)cc2)n1)Nc1ccc2c(c1)OCO2` [GSK1379882] yielded a Kd of 2000 nM.
`COc1ccc(Nc2nccc(N3CCC(NS(=O)(=O)c4ccc(NC(C)=O)cc4)C3)n2)cc1` (stereo not shown) [GSK1379729] was tested, and the Kd was 38 nM.

What follows are compounds tested on JAK3(JH1domain-catalytic).
Compound `COc1cccc(C2=C(Nc3cccc(C(=O)O)c3)C(=O)NC2=O)c1` [SB-390770] has a Kd of 480 nM.
With `COc1cc(Nc2ccnc3ccc(C(F)(F)F)cc23)cc(OC)c1OC` [GW577382] the Kd was > 10000 nM.
`Cc1nc(N(C)[C@H]2CN(C(=O)CC#N)CC[C@H]2C)c2cc[nH]c2n1` was tested, and the Kd was 140 nM.

Each compound was assayed on T1, JNK1.
T1 construct: gene MAPK8
Work on `CCC(=O)c1c(-c2ccccc2)c2cc(Cl)ccc2c(=O)n1Cc1cc(S(C)(=O)=O)n(CC(N)=O)n1` yielded a Kd of 160 nM.
`CCC(=O)c1c(-c2ccccc2)c2cc(Cl)ccc2c(=O)n1Cc1cc(C(=O)NC2CC2)n(C)n1` showed a Kd of 20 nM.
In the case of `CCC(=O)c1c(-c2ccccc2)c2cc(Cl)ccc2c(=O)n1Cc1cc(S(C)(=O)=O)n(CCC(C)(C)O)n1`, the Kd is reported as 19 nM.
For `CCC(=O)c1c(-c2ccccc2)c2cc(Cl)ccc2c(=O)n1Cc1cc(S(C)(=O)=O)n(CC(F)F)n1`, the Kd was 37 nM.
`CCC(=O)c1c(-c2ccccc2)c2cc(Cl)ccc2c(=O)n1Cc1ccc(C(=O)O)cc1` was tested, and the Kd was 66 nM.
Compound `COC(=O)c1c(-c2ccccc2)c2cc(Br)ccc2c(=O)n1Cc1ccc(S(C)(=O)=O)cc1` has a Kd of 480 nM.
With `COC(=O)c1c(-c2ccccc2)c2cc(Br)ccc2c(=O)n1Cc1ccc(NC(=O)CCC(=O)O)cc1` the Kd was 58 nM.

The compounds below were run on T2, JNK2.
T2 construct: gene MAPK9
In the case of `CCC(=O)c1c(-c2ccccc2)c2cc(Cl)ccc2c(=O)n1Cc1cc(S(C)(=O)=O)n(CC(N)=O)n1`, the Kd is reported as 120 nM.
Work on `CCC(=O)c1c(-c2ccccc2)c2cc(Cl)ccc2c(=O)n1Cc1cc(C(=O)NC2CC2)n(C)n1` yielded a Kd of 10 nM.
`CCC(=O)c1c(-c2ccccc2)c2cc(Cl)ccc2c(=O)n1Cc1cc(S(C)(=O)=O)n(CCC(C)(C)O)n1` was tested, and the Kd was 15 nM.
`CCC(=O)c1c(-c2ccccc2)c2cc(Cl)ccc2c(=O)n1Cc1cc(S(C)(=O)=O)n(CC(F)F)n1` was tested, and the Kd was 33 nM.
With `CCC(=O)c1c(-c2ccccc2)c2cc(Cl)ccc2c(=O)n1Cc1ccc(C(=O)O)cc1` the Kd was 77 nM.
`COC(=O)c1c(-c2ccccc2)c2cc(Br)ccc2c(=O)n1Cc1ccc(S(C)(=O)=O)cc1` was tested, and the Kd was 350 nM.
In the case of `COC(=O)c1c(-c2ccccc2)c2cc(Br)ccc2c(=O)n1Cc1ccc(NC(=O)CCC(=O)O)cc1`, the Kd is reported as 66 nM.

These compounds were tested on T3, JNK3.
T3 construct: gene MAPK10
For `CCC(=O)c1c(-c2ccccc2)c2cc(Cl)ccc2c(=O)n1Cc1cc(S(C)(=O)=O)n(CC(N)=O)n1`, the Kd was 60 nM.
Work on `CCC(=O)c1c(-c2ccccc2)c2cc(Cl)ccc2c(=O)n1Cc1cc(C(=O)NC2CC2)n(C)n1` yielded a Kd of 3.8 nM.
`CCC(=O)c1c(-c2ccccc2)c2cc(Cl)ccc2c(=O)n1Cc1cc(S(C)(=O)=O)n(CCC(C)(C)O)n1` gave a Kd of 4.6 nM.
Work on `CCC(=O)c1c(-c2ccccc2)c2cc(Cl)ccc2c(=O)n1Cc1cc(S(C)(=O)=O)n(CC(F)F)n1` yielded a Kd of 9.2 nM.
Work on `CCc1nc(-c2cccc(C)c2)c(-c2ccncc2)s1` yielded a Kd of 81 nM.
`CCC(=O)c1c(-c2ccccc2)c2cc(Cl)ccc2c(=O)n1Cc1ccc(C(=O)O)cc1` gave a Kd of 12 nM.
Work on `COC(=O)c1c(-c2ccccc2)c2cc(Br)ccc2c(=O)n1Cc1ccc(S(C)(=O)=O)cc1` yielded a Kd of 73 nM.
With `COC(=O)c1c(-c2ccccc2)c2cc(Br)ccc2c(=O)n1Cc1ccc(NC(=O)CCC(=O)O)cc1` the Kd was 13 nM.

The compounds below were run on KIT.
`Cl.NS(=O)(=O)c1cccc(Nc2cc(-c3ccc(F)cc3)n[nH]2)c1` [GW824645] gave a Kd of 16 nM.
For `CCCNC(=O)Nc1ccc(Oc2ncnc3ccn(C)c23)cc1`, the Kd was 67 nM.
With `Nc1n[nH]c2ncc(-c3ccccc3)cc12` [SB-517081] the Kd was 92 nM.
`COc1ccc(-n2cnc3c(N)ncnc32)cc1` [SKF-97236] was tested, and the Kd was 200 nM.
`CC(C)(C)c1ccc(C(=O)Nc2cn3cc(-c4ccccc4)ccc3n2)cc1` was tested, and the Kd was > 10000 nM.
